Source: PubChem BioAssay (National Center for Advancing Translational Sciences (NCATS))
HP1b chromo inh = blocks HP1-beta chromodomain binding to methylated histone tails; P83916; AlphaScreen HP1-beta / biotin-H3K9me3 peptide binding; Potency, µM (highest dose often 114 µM), for the others: at the highest dose activity change, negative = inhibition, most hits filed as inhibitors; hit rate 0.56% among 390,000; AID 540317; also: nearly all actives have a fitted effect of over 70% in size
Target sequence (P83916 whole entry, looked up): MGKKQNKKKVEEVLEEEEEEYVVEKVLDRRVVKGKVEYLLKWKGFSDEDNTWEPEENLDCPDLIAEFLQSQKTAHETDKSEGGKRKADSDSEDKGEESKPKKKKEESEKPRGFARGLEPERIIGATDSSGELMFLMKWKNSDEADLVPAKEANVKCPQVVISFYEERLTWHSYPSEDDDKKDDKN
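HP1-beta protein (50 nM final) preincubated 30 min at room temperature with biotinylated H3(1-18)K9me3 peptide (50 nM) in PBS pH 7.4, 0.01% Tween-20, then compound added for 30 min. AlphaScreen streptavidin donor/nickel chelate acceptor beads (10 ug/mL final), 30 min dark, luminescence read.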
12-LOX inh = ALOX12 (human) lipoxygenase inhibition. P18054. purified 12hLO, xylenol orange hydroperoxide absorbance. Potency, µM (doses to about 108 µM), without a hit: at the highest dose activity change, negative = inhibition, hits mostly inhibitors. hit rate 1.1% among 580,000. AID 1671190; also: % is scaled to controls: 0 for no effect and ±100 for the full control effect
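Purified human 12hLO at 150 nM in 25 mM Hepes, 0.01% Triton X-100, pH 7.0, preincubated 15 min at room temperature with compound. Reaction started with 40 uM arachidonic acid, 30 min at room temperature. Hydroperoxide measured by Fe-xylenol orange, 573/405 nm absorbance ratio.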
PLK1 PBD inh = PLK1 (human) polo-box domain binding inhibition | hit rate 2.8% among 360,000 | Potency, µM, for inactives: max response, negative = inhibition, usual class: inhibitors | Plk1 PBD binding of FITC phosphopeptide, fluorescence polarization | P53350; also: series mostly up to about 57 µM; % is scaled to controls: 0 for no effect and ±100 for the full control effect; nearly all actives have a fitted effect of over 65% in size
G9a inh = inhibitors of human histone lysine methyltransferase G9a. Q96KQ7. G9a H3K9 monomethylation, AlphaScreen, 2 h. Potency, µM (titrated, usually from 102 µM), without a hit: at the highest dose activity, negative = inhibition, hits mostly inhibitors. hit rate 8.8% among 350,000; also: % is scaled to controls: 0 for no effect and ±100 for the full control effect; nearly all actives have a fitted effect of over 75% in size
Target sequence (Q96KQ7 913-1193 limits assumed): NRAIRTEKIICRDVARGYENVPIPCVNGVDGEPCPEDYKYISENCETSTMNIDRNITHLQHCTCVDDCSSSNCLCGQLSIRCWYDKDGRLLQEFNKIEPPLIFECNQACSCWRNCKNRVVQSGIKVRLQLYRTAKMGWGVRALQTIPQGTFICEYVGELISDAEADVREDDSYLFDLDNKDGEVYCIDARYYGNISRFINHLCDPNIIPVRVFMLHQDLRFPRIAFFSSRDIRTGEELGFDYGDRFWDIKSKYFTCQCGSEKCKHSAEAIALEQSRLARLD
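Signal arises when biotinylated H3K9 peptide, once monomethylated, bridges streptavidin donor and antibody-captured acceptor beads. Enzyme at 20 nM was preincubated 15 min with test compounds; peptide 500 nM and SAM 20 uM then reacted for 2 h.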
BAZ2B block = blocks human BAZ2B; Potency, µM (highest dose often 114 µM), without a hit: at the top dose activity change, negative = inhibition, actives largely listed as inhibitors; AID 504333; hit rate 4.4% among 360,000; AlphaScreen BAZ2B-H3K14Ac peptide displacement; also: % is scaled to controls: 0 for no effect and ±100 for the full control effect; nearly all actives have a fitted effect of over 60% in size
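In this displacement format the biotinylated H3(5-23) peptide acetylated at Lys14 serves as ligand at 50 nM, with BAZ2B at 50 nM in PBS pH 7.4 containing 0.01% Tween-20. Donor and acceptor beads are 10 ug/mL final.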
JMJD2A Tudor inh = JMJD2A Tudor domain (human) inhibition | O75164 | AID 504339 | hit rate 4.4% among 390,000 | AlphaScreen JMJD2A-Tudor / H3K4me3 peptide binding | Potency, µM (series often up to 114 µM), for the others: at the highest dose activity change, negative = inhibition, hits mostly inhibitors; also: % is scaled to controls: 0 for no effect and ±100 for the full control effect; nearly all actives have a fitted effect of over 50% in size
Numbers without * were called inactive; ? = inconclusive; · = not tested or not shown; [ ] = remark or other dose. An excerpt weighted towards active compounds, which were near 9% of everything screened. Calls follow the shape of the dose curve; as a rule, active = well fitted curve in the direction sought with a large enough effect; inconclusive = small, poorly fitted or top-dose-only effect, or another doubt; inactive = no such curve, though single readings can be large; an effect the other way counts as inactive or inconclusive. Potency is read from the fitted curve at half-maximal effect.

SMILES	HP1b chromo inh	12-LOX inh	PLK1 PBD inh	G9a inh	BAZ2B block	JMJD2A Tudor inh
COc1ccc(NC(=O)Nc2ccc(OC)cc2)cc1	38%	7%	-7%	20%[12.7 µM]	-6%	2%
Cn1ccc2c(N3CCCC3)cc3c(c21)C1CCC3C1 (configuration not stated)	·	45µM*	-4%	·	·	·
COc1ccc(/C=N/Nc2cc(C)nc3ccc(OC)cc23)c(OC)c1	-15%	?	-5%	45µM*	-36%	?
Cc1ccc(S(=O)(=O)N(C)Cc2ccc(C(=O)N/N=C3\CCCC(=O)C3)cc2)cc1	32%	17%	5%	-12%[59 µM]	-2%	-13%
Cc1cccc(C)c1OCCCN1CCOCC1	-1%	·	-4%	35µM*	-23%	-15%
CC1(C)CCCN(C(=O)c2coc(=O)c(Br)c2)C1	-95%	?	11µM*	·	20µM*	18µM*
Cc1sc(NC(=O)COc2ccccc2)c(C#N)c1C	?	?	7.5µM*	10µM*	-21%	-22%
CCOC(=O)C1=C(C)N(C)C(=O)NC1c1cccc2ccccc12 (configuration not stated)	8%	40%	11µM*	·	1%	?
CCS(=O)(=O)n1nc(-c2ccc(Cl)cc2)nc1SC	92%	?	-10%	7%[59 µM]	26%	38%
COc1ccc(N2CCN(C(=O)CCNS(=O)(=O)c3ccccc3)CC2)cc1	-13%	-8%	9.5µM*	·	-10%	?
O=C(Nc1ccc(N2CCN(c3ccc(F)cc3)CC2)c(C(=O)O)c1)c1cccs1	47%	-25%	·	6%[59 µM]	5%	-14%
COC(=O)/C=C1/SC(=NC(=O)c2ccc(Cl)cc2)NC1=O	-14%	?	34µM*	·	·	?
O=C(Nc1ccc(F)c(F)c1)c1ccc(-n2cncn2)c([N+](=O)[O-])c1	15%	57%	0%	10%[12.7 µM]	-7%	-13%
CCOC(=O)c1c(C)oc2ccc(O)c(CN3CCCCC3)c12	19%	-12%	2%	1%[12.7 µM]	15%	-6%
CCOc1ccc(-c2cc3nc(C4CCN(C(=O)OC(C)(C)C)CC4)c(C(=O)Nc4ccc(C)cc4Cl)cn3n2)cc1	63%	-14%	·	18%[59 µM]	4%	1%
CCOc1cccc2sc(N(CCN(C)C)C(=O)c3cc4ccccc4cc3OC)nc12	-20%	?	-14%	40µM*	?	45µM*
Cn1c(N)c(C(=O)N/N=C/c2ccccc2)sc1=S	14%	?	1%	·	1%	-10%
C#CCOCCOCCOCCNc1nc(N2CCN(C(=O)CCCCCCCCCCNC(=O)Cn3cc(CCCCCN)nn3)CC2)nc(N2CCN(C(=O)CCCCCCCCCCNC(=O)Cn3cc(C[C@@H](C)O)nn3)CC2)n1	-27%	·	33%	13%[2.33 µM]	79µM*	25µM*
Cc1ccc(NNC(=O)c2ccno2)c(C)c1	49%	-30%	4%	0.79µM*	-1%	-17%
Cn1c(CC2C(=O)Nc3ccc(Br)cc32)nc2ccccc2c1=O (configuration not stated)	31%	-9%	-18%	50µM*	-4%	-15%
COc1ccc(-c2ccc(CCC(=O)O)n2NC(=O)c2cccs2)cc1	-3%	-6%	-8%	14µM*	-23%	-27%
CCOc1ccccc1N1CC(C(=O)N(CC)C2CCS(=O)(=O)C2)CC1=O (configuration not stated)	28%	-21%	-9%	·	·	-29%
Clc1ccc2nc(-c3cccs3)c(Nc3ccc4c(c3)OCCO4)n2c1	83%	-15%	·	4%[59 µM]	-1%	-3%
N#C/C(=C\c1c[nH]c2ccccc12)c1nnc2n1CCCCC2	15%	0%	5%	8%[59 µM]	-2%	?
COc1cc(CNc2ccc(N3CCCC3)cc2)cc(Cl)c1OC	14µM*	?	21µM*	3.5µM*	35µM*	10µM*
CC1(C)CC(=O)C2=C(C1)NC(SCC(N)=O)=C(C#N)C21CCCCC1	-3%	-3%	-17%	-11%[59 µM]	10%	-5%
